These results are taken from PubChem BioAssay AID602429 (Sanford-Burnham Center for Chemical Genomics, 2012).

Structures are written as SMILES. The whole screen tested about 360,000 compounds, of which about 1,200 (0.33%) were called active. Cut-off read from the data, not from the text of the source: active = inhibition above about 37%; inactive = the rest. The entries come from a sample that favours actives as a whole.

Small ubiquitin-related modifier 1 (Homo sapiens), sequence (P63165 whole entry, looked up): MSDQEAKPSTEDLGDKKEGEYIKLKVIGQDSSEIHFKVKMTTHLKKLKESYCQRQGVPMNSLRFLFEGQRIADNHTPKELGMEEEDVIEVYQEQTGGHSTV

This assay addresses Small ubiquitin-related modifier 1 (Homo sapiens) (UniProt P63165). Put plainly: SUMO1 binding to interaction partners, disruption – biochemical, uHTS, primary screen (AID 602429). Particulars: SUMO1 binding to a labelled peptide, TR-FRET, 1 h; at 20 µM; active compounds read high.
As for `O=C(COc1coc(CN2CCN(c3ccccc3)CC2)cc1=O)Nc1ccccc1F`, the inhibition (as a rule, the drop in the measured response relative to a control, in per cent) was 0.279% (inactive). The value for `CC(=O)N1c2ccc(S(=O)(=O)N3CCCC(C(=O)Nc4cccc(F)c4)C3)cc2CC1C` (stereo unspecified) was 1.06% (inactive). As to `O=C(Nc1cccnc1)c1ccc(Cl)cc1[N+](=O)[O-]`, the inhibition is -24.2% (inactive).

For the molecule `C#CC(C)(C)NC(=O)c1cnc(-c2ccccc2)nc1-c1ccccc1`, the inhibition was 1.04% (inactive).

Regarding `Cc1c(Cl)cccc1NC(=O)CCC(=O)N/N=C/c1ccco1`, the inhibition was -6.83% (inactive). Regarding `COc1ccc2c(-c3ccccc3)cc(SCC(=O)N(C)C3CCS(=O)(=O)C3)nc2c1` (stereo unspecified), the inhibition is 0.193% (inactive).

Regarding `O=C(Nc1cc2c3c(c1)C1CCCC1CN3CC1CCCC21)c1ccc([N+](=O)[O-])cc1` (stereo unspecified), the inhibition is -12.8% (inactive). With `CC(C)C(C(=O)NCc1ccco1)N(CC1CCCO1)C(=O)CNS(=O)(=O)c1ccc(F)cc1` (stereo unspecified) the figure was 4.85% (inactive); with `S=c1[nH]nc(-c2cccs2)n1/N=C/c1cn(-c2ccccc2)nc1-c1ccc(Cl)cc1`, 41.9% (active); with `CC(=O)c1c(C)[nH]c(C(=O)CN2C(=O)NC(C)(C)C2=O)c1C`, -2.31% (inactive). With `COc1cccc(NC(=O)C(Sc2nc3ccccc3c(=O)n2CC(C)C)c2ccccc2)c1` (stereo unspecified), the inhibition is 1.55% (inactive). Turning to `CC(=O)O[C@H]1CC[C@@]2(C)[C@@H](CC[C@@H]3[C@@H]2CC[C@]2(C)[C@@H](C(C)(C)O)C[C@@H]32)C1`, the inhibition is 1.55% (inactive).

With `CC(C)c1nc(SCC(=O)NC(=O)NC(C)(C)C)n[nH]1`, the inhibition was 1.88% (inactive).

On to `COc1cc(C2C3C(=O)N(c4ccccc4)C(=O)C3ON2c2ccccc2)ccc1O` (stereo unspecified), for which the inhibition was 5.72% (inactive). Regarding `CCN1CCCC1CNC(=O)c1cc2c(=O)n(C)c3ccccc3c2n1C` (stereo unspecified), the inhibition was 46.4% (active). Take `Clc1ccc(-n2nnnc2-c2cnc(-c3ccccn3)nc2-c2cccs2)cc1`: the inhibition was -11.8% (inactive). Turning to `COc1ccccc1NC(=O)C1=C(C)Nc2nc3ccccc3n2C1c1cccs1` (stereo unspecified), the inhibition is -1.24% (inactive). Consider `COc1cccc(CC(=O)N2CCCC(CCC(=O)N3CCN(c4ccccn4)CC3)C2)c1` (stereo unspecified), for which the inhibition is -2.38% (inactive).

For the molecule `O=C(COc1ccc(Cl)cc1)Nc1ccc2oc(=O)ccc2c1`, the inhibition was 4.58% (inactive).

Regarding `O=C(NNC(=S)NC(=O)c1cn(-c2ccccc2)nc1-c1ccccc1)c1ccncc1`, the inhibition was 7.64% (inactive). Regarding `CC/C=C/C(=O)N1CC2(CC(c3cccc(NC(=O)CC)c3)=NO2)C[C@H]1C(N)=O` (stereo partly specified), the inhibition is 0.0237% (inactive). In the case of `CCCCn1c(SCc2ncc(-c3ccccc3)o2)nc2cc(S(N)(=O)=O)ccc21`, the inhibition was 0.0839% (inactive). Take `Cc1ccc(C(=O)O)cc1-c1ccc(/C=C2\SC(=O)N(CC(=O)Nc3ccc4c(c3)OCO4)C2=O)o1`: the inhibition was 106% (active). As to `CC(=O)c1c(OCC(=O)N(C)C2CCCCC2)ccc2c(C)cc(=O)oc12`, the inhibition is 0.393% (inactive). With `CCC(C)N1C(=O)S/C(=C/c2ccc(Sc3nc4ccccc4[nH]3)o2)C1=O` (stereo unspecified), the inhibition is -5.85% (inactive).

For the molecule `O=C(CNC(=O)[C@@H]1Cc2ccccc2CN1)NC1CCCCC1`, the inhibition was 3.02% (inactive). The value for `COc1ccc(OC)c(NC(=S)N2CCc3ccccc3C2)c1` was 0.375% (inactive); that for `COC(=O)c1cccc(NC(=O)CN2CCC(NC(=O)c3cc(OC)c(OC)c(OC)c3)CC2)c1` was 4.74% (inactive); that for `COc1ccc(NC(=O)CSc2nnnn2-c2cccc(OC)c2)cc1` was -3.25% (inactive). In the case of `Cc1cc(C)c(-c2csc(NC(=O)CCCc3nc4ccccc4c(=O)[nH]3)n2)c(C)c1`, the inhibition is 0.192% (inactive). For the molecule `COc1c(F)c(F)c(-c2csc(N)n2)c(F)c1F`, the inhibition is -2.44% (inactive). With `COc1ccc(C(=O)Nc2cc(C)c(NC(=O)c3ccccc3OC)cn2)cc1`, the inhibition was 40% (active).

For `C=CC1=C(C(=O)O)N2C(=O)[C@@H](NC(=O)/C(=N\OCC(=O)O)c3csc(N)n3)[C@H]2SC1`, the inhibition is 56.1% (active). As to `O=[N+]([O-])c1cc(Cl)cc(/C=N/NC(=S)Nc2cc(S(=O)(=O)N3CCOCC3)ccc2Cl)c1O`, the inhibition was 36.3% (active).

For `O=c1c2cc([N+](=O)[O-])ccc2nc2n1CCC2`, the inhibition is -38.3% (inactive). Consider `COc1ccc(Cl)cc1NC(=O)CCS(=O)(=O)c1ccc(Br)cc1`, for which the inhibition was 71% (active).

For `Cc1ccc(S(=O)(=O)N2CCN(C(=O)Cn3c(=O)cnc4ccccc43)CC2)c(C)c1`, the inhibition was -18.5% (inactive).

Regarding `O=C(Cn1cnc2ccccc21)N/N=C/c1ccco1`, the inhibition was -6.39% (inactive). As for `C=C(Br)CN1CCN(CC(=C)Br)CC1`, the inhibition is 1.02% (inactive). Regarding `CCN(c1ccccc1)S(=O)(=O)c1cccc(C(=O)NCc2ccccc2CN2CCOCC2)c1`, the inhibition was -2.56% (inactive). The value for `O=c1[nH]c2ccccc2s1` was 0.972% (inactive); that for `C/C(CC(=O)NC(C)c1ccccc1)=N\NC(N)=S` (stereo unspecified) was -2.76% (inactive). `O=C1C2C3C=CC(C4CC34)C2C(=O)N1c1nccs1` (stereo unspecified): the inhibition was 0.623% (inactive). In the case of `O=C(CSc1nc2ccccc2c(=O)[nH]1)Nc1nc(-c2ccc(Br)cc2)cs1`, the inhibition was 94.3% (active). On to `CCN(CC)S(=O)(=O)N1CCC(C(=O)NC(C)CCc2ccccc2)CC1` (stereo unspecified), for which the inhibition is -0.482% (inactive).

In the case of `CCOC(=O)C1=C(COC(=O)[C@H](C)NS(=O)(=O)c2ccccc2F)NC(=O)NC1C` (stereo partly specified), the inhibition is 2.53% (inactive).

`O=C(c1cccs1)N1CCC(c2nc3ccccc3s2)CC1`: the inhibition is -0.383% (inactive). With `CN(C(=O)COC(=O)c1cc(=O)[nH]c2ccccc12)C1CCCCC1` the figure was -17.9% (inactive); with `O=C(NNC(=O)c1ccc(-c2ccccc2)cc1)Nc1ccccc1`, 2.2% (inactive); with `COc1ccc(NC(=O)CCC(=O)Nc2nnc(C3CCCCC3)s2)cc1`, 44% (active). As for `CC(=O)c1nn(-c2ccccc2)c(=Nc2ccccc2)cc1C`, the inhibition is -14.6% (inactive). On to `CCOc1ccc(NC(=O)c2ccc(NC(=O)C3CCCO3)cc2)cc1` (stereo unspecified), for which the inhibition is 1.59% (inactive).

With `O=C(Nc1cccc(-c2nc3ccccc3[nH]2)c1)c1ccc(C(=O)Nc2cccc(-c3nc4ccccc4[nH]3)c2)cc1`, the inhibition was 56.6% (active). On to `CCCCn1c(N)c(N(CC(C)C)C(=O)C2CSC3(C)CCC(=O)N23)c(=O)[nH]c1=O` (stereo unspecified), for which the inhibition is 2.07% (inactive). Take `CN(C(=O)COC(=O)c1cc(-c2ccco2)nc2ccccc12)C1CCS(=O)(=O)C1` (stereo unspecified): the inhibition is 105% (active). As to `Cc1nc([N+](=O)[O-])c(NCCCO)n1Cc1ccccc1`, the inhibition was -1.9% (inactive). With `COc1ccc(C(=O)NCc2ccccc2C)cc1S(=O)(=O)NC1CCCC1` the figure was 0.24% (inactive); with `CCCc1cc(=S)n2c([nH]c3ccccc32)c1C#N`, 45.4% (active); with `O=C(COc1ccc([N+](=O)[O-])cc1Cl)Nc1ccc2[nH]c(=O)[nH]c2c1`, -14.3% (inactive). Regarding `O=S(=O)(NCCSc1ccccn1)c1ccc(Cl)cc1`, the inhibition was -0.907% (inactive). With `CCn1c(O)c2ccc(C(=O)N=NC(=O)c3cccnc3)cc2c1O`, the inhibition is -19.8% (inactive).
